Bioassay records from PubChem.
This is a sample that favours compounds with a hit; in the whole collection about 1.2% have one here.
BRCT inh green: qHTS Assay for Inhibitors of BRCT-Phosphoprotein Interaction (Green Fluorophore); BRCA1 BRCT-phosphopeptide binding, green fluorescence polarization; Potency, µM (highest dose often 76.9 µM), most hits filed as inhibitors; 75,000 tested, 0.05% active; AID 875, 2007
Target sequence (P38398 whole entry, looked up): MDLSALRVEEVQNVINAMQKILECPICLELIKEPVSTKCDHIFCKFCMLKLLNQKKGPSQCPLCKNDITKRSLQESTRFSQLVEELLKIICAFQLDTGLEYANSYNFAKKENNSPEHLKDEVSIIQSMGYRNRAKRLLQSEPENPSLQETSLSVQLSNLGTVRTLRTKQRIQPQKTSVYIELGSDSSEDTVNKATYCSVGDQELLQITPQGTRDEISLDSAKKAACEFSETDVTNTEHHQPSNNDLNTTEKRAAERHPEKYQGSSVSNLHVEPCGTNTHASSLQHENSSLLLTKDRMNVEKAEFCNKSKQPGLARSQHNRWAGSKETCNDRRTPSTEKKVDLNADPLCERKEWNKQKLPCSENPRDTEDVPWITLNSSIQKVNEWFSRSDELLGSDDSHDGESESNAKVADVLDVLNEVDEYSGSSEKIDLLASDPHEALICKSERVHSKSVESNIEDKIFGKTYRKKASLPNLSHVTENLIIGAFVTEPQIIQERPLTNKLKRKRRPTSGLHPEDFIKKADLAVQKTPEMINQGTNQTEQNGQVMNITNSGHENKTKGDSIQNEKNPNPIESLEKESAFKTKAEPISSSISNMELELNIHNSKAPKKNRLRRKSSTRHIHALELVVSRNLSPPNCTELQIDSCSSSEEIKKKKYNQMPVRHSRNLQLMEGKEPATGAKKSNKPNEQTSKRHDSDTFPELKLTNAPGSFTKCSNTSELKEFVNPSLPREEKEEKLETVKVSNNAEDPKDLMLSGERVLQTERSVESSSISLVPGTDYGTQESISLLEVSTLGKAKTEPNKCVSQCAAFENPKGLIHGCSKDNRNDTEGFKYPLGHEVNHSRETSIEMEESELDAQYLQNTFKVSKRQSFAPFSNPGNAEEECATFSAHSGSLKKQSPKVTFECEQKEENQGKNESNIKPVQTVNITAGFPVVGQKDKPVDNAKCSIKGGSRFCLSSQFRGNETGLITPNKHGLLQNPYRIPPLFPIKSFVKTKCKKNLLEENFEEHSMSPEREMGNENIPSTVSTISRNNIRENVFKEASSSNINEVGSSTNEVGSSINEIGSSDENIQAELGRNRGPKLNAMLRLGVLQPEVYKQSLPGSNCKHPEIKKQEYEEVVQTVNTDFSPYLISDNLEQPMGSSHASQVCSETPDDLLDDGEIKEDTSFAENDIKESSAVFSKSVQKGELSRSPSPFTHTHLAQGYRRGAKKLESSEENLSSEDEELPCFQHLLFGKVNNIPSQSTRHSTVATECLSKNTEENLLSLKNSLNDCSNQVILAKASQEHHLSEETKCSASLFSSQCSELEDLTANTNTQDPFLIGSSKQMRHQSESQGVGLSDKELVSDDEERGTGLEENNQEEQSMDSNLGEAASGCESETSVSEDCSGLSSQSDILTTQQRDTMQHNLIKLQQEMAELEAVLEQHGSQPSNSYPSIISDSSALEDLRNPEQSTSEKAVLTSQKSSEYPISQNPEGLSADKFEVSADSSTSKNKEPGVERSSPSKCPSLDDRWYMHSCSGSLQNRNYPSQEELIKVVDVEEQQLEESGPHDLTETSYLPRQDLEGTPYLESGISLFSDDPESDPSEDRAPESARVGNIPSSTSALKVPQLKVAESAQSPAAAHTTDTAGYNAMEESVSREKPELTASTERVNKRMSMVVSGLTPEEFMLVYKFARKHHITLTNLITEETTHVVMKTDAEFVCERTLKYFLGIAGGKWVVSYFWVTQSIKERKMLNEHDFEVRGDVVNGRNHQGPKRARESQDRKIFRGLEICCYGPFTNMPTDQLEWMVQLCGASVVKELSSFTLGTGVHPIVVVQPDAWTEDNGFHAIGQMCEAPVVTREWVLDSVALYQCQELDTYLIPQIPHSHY
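Compounds were incubated for 12 min at room temperature with a complex of 100 nM fluorescein-tagged pBACH1 decapeptide and 250 nM His-tagged BRCT protein. Buffer was phosphate pH 7.3 with EDTA, DTT and Tween 20. Disruption of binding lowers the polarization signal.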
YjeE inh: qHTS Assay for Inhibitors of YjeE; purified YjeE enzyme, qHTS inhibition assay; Potency, µM; 71,000 tested, 0.05% active; tRNA threonylcarbamoyladenosine biosynthesis protein TsaE (Escherichia coli (strain …
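Fluorescence polarization of a BODIPY Texas Red–ADP probe (2 uM) bound to purified YjeE (10 uM) was read after 15 min room-temperature incubation with compounds. Loss of polarization marks inhibitors; ADP serves as titrated control.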
GBA activity: Glucocerebrosidase. Lysosomal acid glucosylceramidase (Homo sapiens), P04062. purified enzyme, resorufin glucoside fluorescence (screen aimed at inhibitors), 20 min. Potency, µM. 48,000 tested, 1.1% active. AID 360, 2006; in the data active means potency below about 15 µM; inconclusive means mostly about 16 µM to 33 µM;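 further: the screen sought inhibitors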
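Normal human glucocerebrosidase (0.2 nM final) was assayed with resorufin β-D-glucopyranoside (30 uM final) in 50mM citric acid/KH2PO4, 10mM sodium taurocholate, 0.01% tween-20, pH 5.9. Compounds were titrated; fluorescence (Ex 548, Em 600) read after 20 min at RT.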
BRCT inh red: qHTS Assay for Inhibitors of BRCT-Phosphoprotein Interaction (Red Fluorophore) | Breast cancer type 1 susceptibility protein (Homo sapiens), P38398 | BRCT-phosphopeptide binding, red fluorescence polarization | Potency, µM (highest dose often 76.9 µM), most hits filed as inhibitors | 75,000 tested, 0.03% active | AID 892, 2007
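Fluorescence polarization: 100 nM His-tagged BRCA1 BRCT with 100 nM TAMRA-labelled phospho-BACH1 decapeptide, phosphate buffer pH 7.3 with 150 mM NaCl, DTT, 0.01% Tween 20; 12 min RT. Binding inhibition seen as FP decrease.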
Hsp90 Hop PPI: qHTS Assay for Disrupters of an Hsp90 Co-Chaperone Interaction | Hsp90 C-terminal peptide / TPR2A (Hop) interaction, human | AlphaScreen TPR2A-His6 binding biotin-Hsp90 C-terminal peptide | Potency, µM (highest dose often 57 µM) | 71,000 tested, 0.44% active; active means well fitted curve in either direction with a large enough effect; inconclusive means small, poorly fitted or top-dose-only effect, or another doubt
Pol III holo inh: qHTS Assay for Inhibitors of DNA Polymerase III Holoenzyme System. reconstituted DNA polymerase III holoenzyme replication, biochemical. Potency, µM (highest dose often 57.1 µM). 71,000 tested, 0.25% active. AID 603, 2007
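Reconstituted *E. coli* holoenzyme (0.35 nM Pol III, 1 nM beta, 154 nM SSB, 2 nM primase) was preincubated with compound for 15 min at RT. Synthesis on 1.4 nM ssM13Gori ran 35 min, then was stopped with PicoGreen/EDTA and read as dsDNA fluorescence.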
Hsp90 TPR2A CRC: Confirmation Concentration-Response Assay and Counterscreen for Disrupters of an Hsp90 Co-Chaperone Interaction; shares compounds with Hsp90 Hop PPI; AlphaScreen TPR2A-His6 / biotin-Hsp90 peptide binding; activity, negative = inhibition, % at 40 µM or 46 µM, hits read low; 45 tested, 100% active;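 active means compound lowering the Hsp90 and TPR2A binding signal, whether or not the linker counterscreen also flagged it as an artifact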
Large screens that a line does not name were inactive (follow-up assays come after a bar, where shown); [ ] = another dose, or the depositor's remark. Unless noted, the call rests on the fitted dose curve; in most records, active means well fitted curve in the direction sought with a large enough effect; inconclusive means small, poorly fitted or top-dose-only effect, or another doubt; inactive means no such curve, though single readings can be large; an effect the other way counts as inactive or inconclusive.

CCn1c(CSc2nnc(-c3cccnc3)n2-c2ccccc2C)nc2cc(C(=O)O)ccc21	YjeE inh 79µM, BRCT inh red 25µM (no result: GBA activity)
O=C(Nc1nc(-c2ccccn2)cs1)C1COc2ccccc2O1 (stereo unspecified)	Hsp90 Hop PPI 16µM (no result: GBA activity)
CC(C)C[C@@H](CC(=O)N[C@H](CC(=O)N[C@@H]1CCCC[C@H]1C(=O)N[C@H](CC(=O)N[C@@H](CCC(=O)O)CC(=O)O)Cc1c[nH]c2ccccc12)C(C)C)NC(=O)[C@@H]1CNCC[C@H]1N	none (no result: BRCT inh green, GBA activity, BRCT inh red)
C[N+](C)(C)CC(=O)N/N=C\c1c(O)ccc2ccccc12	Hsp90 Hop PPI 3.2µM (no result: GBA activity)
COC(=O)c1sccc1NC(=O)c1csc(C)c1	GBA activity 13
CCCCCC(=O)Nc1ccc(N2CCN(CC)CC2)c(Cl)c1	GBA activity 0.7
O=C(CSc1nnc(C2COc3ccccc3O2)o1)Nc1nccs1 (stereo unspecified)	Hsp90 Hop PPI 13µM (no result: GBA activity)
C=CCNc1oc(-c2ccc(OCC)cc2)nc1C#N	GBA activity inconclusive, Hsp90 Hop PPI inconclusive
Cc1ccc2c(c1)-c1cc(C)nn1C(c1sccc1C)N2 (stereo unspecified)	Hsp90 Hop PPI 25µM (no result: GBA activity)
CNC(=O)C1CC(=O)N(c2ccc(F)c(Cl)c2)C1 (stereo unspecified)	none
CN1CCN(Cc2cc(COCc3ccccc3)c3cccnc3c2O)CC1	Hsp90 Hop PPI 1.6µM (no result: GBA activity) | Hsp90 TPR2A CRC -100[alpha-screen platform artifact]
Cc1nn(-c2nc3ccccc3s2)c(N)c1-c1ccc(Cl)cc1	GBA activity 10
O=C(/C=C\c1ccc(O)cc1)c1ccc(O)cc1O	none (no result: GBA activity)
O=C(c1ccncc1)N1CCC2(CCCN(c3ccccc3)C2)CC1	none (no result: GBA activity)
Cc1cc(N)c2cc(NC(=O)Nc3ccc4nc(C)cc(N)c4c3)ccc2n1	Hsp90 Hop PPI inconclusive, Pol III holo inh 4µM (no result: GBA activity)
Cc1ccc(S(=O)(=O)CCc2nnc(NC(=O)c3ccccn3)s2)cc1	Hsp90 Hop PPI 6.3µM | Hsp90 TPR2A CRC -100[alpha-screen platform artifact]
Cc1c(C)c2c(c(C)c1O)CC[C@@](C)(C(=O)O)O2	none (no result: GBA activity)
CCN1CCN(c2ncc(C(=O)Nc3cc(Cl)c(OC)cc3OC)c3ccccc23)CC1	none
O=C1C(C=NCCCN2CCCC2=O)=C(O)c2ccccc21	none
CCNc1ncc2nc(-c3ccccc3)c(=O)n(-c3ccc(OC)cc3)c2n1	Hsp90 Hop PPI 4µM (no result: GBA activity)
COc1ccc(NC(=O)C2CCN(c3cc(C)nc(-c4ccccc4)n3)CC2)cc1	GBA activity 13
CCN1CCN(C(=O)N[C@H](C(=O)N[C@@H]2C(=O)N3C(C(=O)O)=C(CSc4nnnn4C)CS[C@@H]23)c2ccc(O)cc2)C(=O)C1=O	none (no result: GBA activity)
O=C(CSCc1ccccc1Cl)N1CCN(c2ccccn2)CC1	GBA activity 15
O=[N+]([O-])c1ccc(CSc2ncnc3c2ncn3[C@@H]2O[C@@H](CO)[C@@H](O)[C@H]2O)cc1	none (no result: GBA activity)
O=C(O)CCCNc1cc(N2CCC3(CC2)OCCO3)c2noc3c2c1C(=O)c1ccccc1-3	GBA activity 12, BRCT inh red inconclusive, Hsp90 Hop PPI 3.2µM, Pol III holo inh 3.2µM
C=CCNc1oc(-c2ccc(OC)cc2)nc1C#N	GBA activity 15
Cc1cc(N2CCC(C(=O)Nc3ccc(F)cc3)CC2)nc(-c2ccccc2)n1	GBA activity inconclusive
Cc1ccc2cc(C#N)c(NCc3ccco3)nc2c1	GBA activity 12
CNC(=O)Oc1ccc2c(c1)C1(C)CCN(C)C1N2C (stereo unspecified)	none (no result: YjeE inh, GBA activity, Hsp90 Hop PPI, Pol III holo inh)
CCN1CCN(c2ncc(C(=O)Nc3c(F)cc(F)cc3Br)c3ccccc23)CC1	GBA activity 12
CCc1ccc(CNc2ccc(O)cc2)cc1	GBA activity 11
N#Cc1nc(Cc2cccc3ccccc23)oc1NCCCn1ccnc1	GBA activity 13
CN(CCNC(=O)c1cn(C)c2ccc(S(=O)(=O)N(C)C)cc2c1=O)CCc1ccccc1	none (no result: GBA activity)
Cc1nn(-c2nc3ccccc3s2)c(N)c1-c1ccccc1	none
C=CCOc1ccc(C2N3CC4(C)CN2CC(CCC)(C3)C4=O)cc1 (stereo unspecified)	GBA activity 4.8
O=C(NCC12CC3CC(CC(C3)C1)C2)c1nn2c(c1Cl)NC(c1ccco1)CC2C(F)(F)F (stereo unspecified)	GBA activity 14
Cc1ccc(S(=O)(=O)NC(=O)c2cc(C)n(CCCn3ccnc3)c2C)cc1	GBA activity inconclusive, Hsp90 Hop PPI 4µM | Hsp90 TPR2A CRC -100[alpha-screen platform artifact]
OCCN1CCN(C(=S)c2ccc(Cl)c(Cl)c2)CC1	GBA activity 10, Hsp90 Hop PPI inconclusive
O=C(Nc1cccc(-c2cn3cccnc3n2)c1)c1ccc(Br)o1	GBA activity 6.6
O=P(O)(O)O	none (no result: GBA activity)
O=C(NCCN1CCOCC1)c1nn2c(c1Cl)NC(c1ccccc1)CC2C(F)(F)F (stereo unspecified)	none
Cc1c2oc3c(C)ccc(C(=O)N[C@@H]4C(=O)N[C@H](C(C)C)C(=O)N5CCC[C@H]5C(=O)N(C)CC(=O)N(C)[C@@H](C(C)C)C(=O)O[C@@H]4C)c3nc-2c(C(=O)N[C@@H]2C(=O)N[C@H](C(C)C)C(=O)N3CCC[C@H]3C(=O)N(C)CC(=O)N(C)[C@@H](C(C)C)C(=O)O[C@@H]2C)c(N)c1=O	Pol III holo inh 0.02µM (no result: GBA activity)
CNc1nc(-c2ccoc2)nc2ccccc12	none (no result: GBA activity)
CC(CCC(=O)O)C1CCC2C3CC[C@H]4CC(O)CC[C@@]4(C)C3CC(O)[C@]12C (stereo partly specified)	none (no result: YjeE inh, GBA activity, Hsp90 Hop PPI, Pol III holo inh)
CC(=O)N1CCC2(CC1)CCN(C(=O)Nc1cccc(F)c1)CC2	none (no result: GBA activity)
CCOC(=O)C1CCN(c2ncnc3c2oc2ccc(Cl)cc23)CC1	GBA activity 13
